Test results from the supplement of paper PMC11001985.

Chain of UniProt P35579 (P35579 whole entry): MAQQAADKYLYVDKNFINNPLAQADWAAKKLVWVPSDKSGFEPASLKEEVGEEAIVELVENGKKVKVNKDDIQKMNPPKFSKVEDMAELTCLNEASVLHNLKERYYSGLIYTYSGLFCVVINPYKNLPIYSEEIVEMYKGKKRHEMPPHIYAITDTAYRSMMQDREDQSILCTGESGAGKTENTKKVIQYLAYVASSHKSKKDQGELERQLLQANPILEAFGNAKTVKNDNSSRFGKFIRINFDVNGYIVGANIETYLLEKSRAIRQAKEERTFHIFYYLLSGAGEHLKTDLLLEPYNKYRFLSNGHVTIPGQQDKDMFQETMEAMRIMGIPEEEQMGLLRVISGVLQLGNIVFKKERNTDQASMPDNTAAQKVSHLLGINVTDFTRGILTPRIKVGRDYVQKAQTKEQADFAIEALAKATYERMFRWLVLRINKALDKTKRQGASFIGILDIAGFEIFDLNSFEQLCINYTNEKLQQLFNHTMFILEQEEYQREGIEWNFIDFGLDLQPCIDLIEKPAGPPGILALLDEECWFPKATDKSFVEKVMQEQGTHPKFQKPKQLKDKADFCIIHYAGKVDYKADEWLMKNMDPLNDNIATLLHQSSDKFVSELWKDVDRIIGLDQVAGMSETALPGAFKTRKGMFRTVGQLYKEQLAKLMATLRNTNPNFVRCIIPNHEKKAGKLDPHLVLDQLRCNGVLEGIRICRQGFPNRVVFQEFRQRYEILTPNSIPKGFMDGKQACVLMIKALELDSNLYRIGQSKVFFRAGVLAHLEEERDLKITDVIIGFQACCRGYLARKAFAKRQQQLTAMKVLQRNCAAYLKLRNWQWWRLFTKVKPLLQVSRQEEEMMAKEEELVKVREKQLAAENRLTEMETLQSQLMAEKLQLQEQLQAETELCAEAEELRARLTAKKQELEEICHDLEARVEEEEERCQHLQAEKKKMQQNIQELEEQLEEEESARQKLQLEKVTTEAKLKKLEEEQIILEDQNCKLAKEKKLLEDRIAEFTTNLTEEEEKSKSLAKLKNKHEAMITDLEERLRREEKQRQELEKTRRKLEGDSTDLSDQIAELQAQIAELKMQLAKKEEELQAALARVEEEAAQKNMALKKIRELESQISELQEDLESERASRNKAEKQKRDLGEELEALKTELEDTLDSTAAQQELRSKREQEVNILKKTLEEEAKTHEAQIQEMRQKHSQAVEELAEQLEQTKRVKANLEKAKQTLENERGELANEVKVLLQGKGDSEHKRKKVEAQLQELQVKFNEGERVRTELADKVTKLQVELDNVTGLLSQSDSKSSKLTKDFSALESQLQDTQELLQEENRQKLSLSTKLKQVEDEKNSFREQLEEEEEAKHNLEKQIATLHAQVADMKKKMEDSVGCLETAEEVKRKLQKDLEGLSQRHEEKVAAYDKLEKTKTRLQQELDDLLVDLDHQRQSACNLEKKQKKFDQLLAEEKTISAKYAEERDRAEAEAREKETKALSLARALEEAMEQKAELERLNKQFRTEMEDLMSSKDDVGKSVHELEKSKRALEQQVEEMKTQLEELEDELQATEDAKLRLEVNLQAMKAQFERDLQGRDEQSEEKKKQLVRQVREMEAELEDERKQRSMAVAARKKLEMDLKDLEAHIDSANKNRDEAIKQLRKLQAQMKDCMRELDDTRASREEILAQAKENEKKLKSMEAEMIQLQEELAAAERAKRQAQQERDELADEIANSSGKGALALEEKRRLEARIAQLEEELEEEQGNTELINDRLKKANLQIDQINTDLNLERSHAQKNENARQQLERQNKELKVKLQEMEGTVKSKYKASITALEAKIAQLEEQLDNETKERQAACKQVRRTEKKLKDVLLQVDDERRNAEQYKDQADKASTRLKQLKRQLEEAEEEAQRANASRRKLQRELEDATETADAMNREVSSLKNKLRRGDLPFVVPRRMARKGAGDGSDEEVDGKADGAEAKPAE
Chain of UniProt Q9UII2 (Q9UII2 whole entry): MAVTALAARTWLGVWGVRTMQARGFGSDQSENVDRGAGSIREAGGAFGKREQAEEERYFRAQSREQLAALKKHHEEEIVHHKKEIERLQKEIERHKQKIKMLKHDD
Chain of UniProt Q9Y490 (Q9Y490 whole entry): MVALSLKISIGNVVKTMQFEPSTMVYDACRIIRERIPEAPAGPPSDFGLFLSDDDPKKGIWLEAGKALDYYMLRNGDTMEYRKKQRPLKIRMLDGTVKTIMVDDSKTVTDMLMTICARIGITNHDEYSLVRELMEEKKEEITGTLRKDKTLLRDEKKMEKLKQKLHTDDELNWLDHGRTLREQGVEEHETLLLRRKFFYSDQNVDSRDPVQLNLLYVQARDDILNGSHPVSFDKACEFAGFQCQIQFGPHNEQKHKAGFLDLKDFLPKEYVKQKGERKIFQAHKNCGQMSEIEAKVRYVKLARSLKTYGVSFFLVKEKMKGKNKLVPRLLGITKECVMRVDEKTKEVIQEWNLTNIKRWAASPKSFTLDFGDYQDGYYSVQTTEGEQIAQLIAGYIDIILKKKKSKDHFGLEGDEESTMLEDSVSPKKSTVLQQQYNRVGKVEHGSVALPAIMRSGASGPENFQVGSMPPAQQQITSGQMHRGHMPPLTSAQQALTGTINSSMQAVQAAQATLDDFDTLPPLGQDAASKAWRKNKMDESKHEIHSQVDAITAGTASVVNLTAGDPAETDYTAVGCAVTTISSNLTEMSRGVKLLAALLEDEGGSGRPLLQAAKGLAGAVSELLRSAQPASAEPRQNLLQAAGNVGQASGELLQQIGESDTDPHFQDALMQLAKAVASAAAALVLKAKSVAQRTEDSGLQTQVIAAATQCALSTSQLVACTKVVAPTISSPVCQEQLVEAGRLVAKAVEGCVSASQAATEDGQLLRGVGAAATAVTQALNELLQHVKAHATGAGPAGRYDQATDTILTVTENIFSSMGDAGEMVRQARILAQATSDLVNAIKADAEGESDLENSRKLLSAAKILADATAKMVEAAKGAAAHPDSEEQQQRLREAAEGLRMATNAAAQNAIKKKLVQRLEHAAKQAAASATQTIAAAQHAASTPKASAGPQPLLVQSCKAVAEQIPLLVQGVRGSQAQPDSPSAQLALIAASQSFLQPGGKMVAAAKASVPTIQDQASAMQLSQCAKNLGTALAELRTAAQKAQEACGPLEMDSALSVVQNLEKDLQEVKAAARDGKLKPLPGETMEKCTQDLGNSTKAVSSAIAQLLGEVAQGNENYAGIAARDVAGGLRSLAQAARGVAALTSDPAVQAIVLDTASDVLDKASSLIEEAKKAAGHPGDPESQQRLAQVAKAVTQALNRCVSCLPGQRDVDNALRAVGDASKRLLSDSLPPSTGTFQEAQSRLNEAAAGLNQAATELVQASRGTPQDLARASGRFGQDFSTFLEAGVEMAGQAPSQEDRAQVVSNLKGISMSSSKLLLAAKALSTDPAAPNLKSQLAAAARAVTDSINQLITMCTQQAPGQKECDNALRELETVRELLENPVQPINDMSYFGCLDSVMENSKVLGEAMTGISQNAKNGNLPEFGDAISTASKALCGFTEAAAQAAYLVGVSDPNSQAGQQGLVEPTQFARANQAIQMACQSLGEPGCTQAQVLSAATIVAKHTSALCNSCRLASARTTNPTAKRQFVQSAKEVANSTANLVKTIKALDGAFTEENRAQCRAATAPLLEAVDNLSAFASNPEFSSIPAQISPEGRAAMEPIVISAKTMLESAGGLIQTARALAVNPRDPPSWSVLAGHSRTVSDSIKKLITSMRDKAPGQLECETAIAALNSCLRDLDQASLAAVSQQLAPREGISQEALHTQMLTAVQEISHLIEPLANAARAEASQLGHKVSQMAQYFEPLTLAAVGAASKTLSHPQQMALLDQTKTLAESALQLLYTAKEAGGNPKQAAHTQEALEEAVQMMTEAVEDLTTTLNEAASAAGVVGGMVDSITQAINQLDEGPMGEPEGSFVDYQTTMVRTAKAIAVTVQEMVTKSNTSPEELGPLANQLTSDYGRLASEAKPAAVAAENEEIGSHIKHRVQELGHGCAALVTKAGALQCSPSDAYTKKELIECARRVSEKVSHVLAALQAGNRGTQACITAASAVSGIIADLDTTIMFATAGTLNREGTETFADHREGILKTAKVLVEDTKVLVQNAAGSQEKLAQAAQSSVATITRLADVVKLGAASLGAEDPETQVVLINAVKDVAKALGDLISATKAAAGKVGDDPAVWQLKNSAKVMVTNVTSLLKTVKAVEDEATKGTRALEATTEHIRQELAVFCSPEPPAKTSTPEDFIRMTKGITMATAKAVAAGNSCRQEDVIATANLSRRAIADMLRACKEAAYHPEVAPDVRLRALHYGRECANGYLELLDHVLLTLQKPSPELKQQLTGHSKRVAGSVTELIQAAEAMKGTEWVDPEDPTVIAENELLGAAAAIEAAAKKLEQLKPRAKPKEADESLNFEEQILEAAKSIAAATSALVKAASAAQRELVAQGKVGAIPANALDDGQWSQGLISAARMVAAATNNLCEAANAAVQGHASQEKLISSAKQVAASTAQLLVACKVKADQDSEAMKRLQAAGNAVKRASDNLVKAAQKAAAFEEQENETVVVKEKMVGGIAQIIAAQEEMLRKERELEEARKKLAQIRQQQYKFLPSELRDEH
Chain of UniProt P62491 (P62491 whole entry): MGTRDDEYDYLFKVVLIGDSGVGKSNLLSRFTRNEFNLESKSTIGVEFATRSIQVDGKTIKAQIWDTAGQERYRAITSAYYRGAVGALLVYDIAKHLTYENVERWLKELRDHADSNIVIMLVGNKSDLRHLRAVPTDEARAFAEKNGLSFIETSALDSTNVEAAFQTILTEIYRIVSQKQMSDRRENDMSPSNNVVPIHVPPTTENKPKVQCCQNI

These targets were tested with C#CCNC(=O)CCSSCCC(=O)NCCc1ccc(C=O)c(C=O)c1 (assay: lysine labeling ratio R10:1 (500 µM / 50 µM probe), SILAC-ABPP in living cells; higher = lower intrinsic lysine reactivity toward the probe, active = 2 or less). Conditions: HeLa; probe concentrations 500 vs 50 µM.
Method in brief: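 SILAC light and heavy living HeLa cells in PBS at room temperature were labelled with 50 µM or 500 µM of an alkyne-tagged, disulfide-linked lysine probe, with forward and reverse label swaps. Mixed lysates were clicked to biotin-azide, trypsin-digested, captured on neutravidin, DTT-released, alkylated and analysed by LC-MS/MS on a TIMS-TOF Pro. R is the filtered median high-probe/low-probe MS1 peptide ratio per lysine, then the median across forward and reverse replicates. Ratios are capped at 20.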
For “MYH9 (lysine site: K299) (UniProt P35579)”, the “lysine labeling ratio R10:1” value was 2.23 (inactive). In the case of UniProt P02768 (lysine site: K229), the “lysine labeling ratio R10:1” value is reported as 5.69 (inactive). With “MYH9 (lysine site: K1867) (UniProt P35579)” the “lysine labeling ratio R10:1” value was 2.53 (inactive). In the case of “ICAM1 (lysine site: K469) (UniProt P05362)”, the “lysine labeling ratio R10:1” value is reported as 4.19 (inactive). For UniProt Q9UHN6 (lysine site: K1182), the “lysine labeling ratio R10:1” value was 6.32 (inactive). UniProt Q15149 (lysine site: K2846) was tested, and the “lysine labeling ratio R10:1” value was 3.06 (inactive). With “FLNA (lysine site: K2000) (UniProt P21333)” the “lysine labeling ratio R10:1” value was 1.14 (active). “TLN1 (lysine site: K147) (UniProt Q9Y490)” was tested, and the “lysine labeling ratio R10:1” value was 1.5 (active). “CCT8 (lysine site: K440) (UniProt P50990)” was tested, and the “lysine labeling ratio R10:1” value was 2.29 (inactive). With “HSPA9 (lysine site: K76) (UniProt P38646)” the “lysine labeling ratio R10:1” value was 3.36 (inactive). With “PLXNB2 (lysine site: K1121) (UniProt O15031)” the “lysine labeling ratio R10:1” value was 0.81 (active). UniProt Q9UII2 (lysine site: K49) was tested, and the “lysine labeling ratio R10:1” value was 3.39 (inactive). “PABPC1 (lysine site: K157) (UniProt P11940)” was tested, and the “lysine labeling ratio R10:1” value was 1.38 (active). UniProt P62491 (lysine site: K179) was tested, and the “lysine labeling ratio R10:1” value was 2.31 (inactive). With “RPL28 (lysine site: K72) (UniProt P46779)” the “lysine labeling ratio R10:1” value was 2.12 (inactive). With “ANPEP (lysine site: K836) (UniProt P15144)” the “lysine labeling ratio R10:1” value was 0.79 (active). “A2M (lysine site: K116) (UniProt P01023)” was tested, and the “lysine labeling ratio R10:1” value was 0.757 (active).
